Screens as filed in PubChem.
Pf Dd2 inh = qHTS Primary assay for Inhibitors of Plasmodium falciparum Dd2 growth in vitro | Potency, µM (titrated, usually from 28.9 µM), for inactives: at the highest dose activity, negative = inhibition, usual class: inhibitors | P. falciparum Dd2 growth, SYBR Green, 72 h | 120,000 compounds, 4.3% hits; active = well fitted inhibition curve with a large enough effect;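 also: plate controls were DMSO vehicle for no effect and reference drug for full effect; nearly all actives have a fitted effect of over 65% in size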
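Readout: SYBR Green fluorescence, 485 nm excitation, 535 nm emission, after ~16 h lysis at 37C. Before that, Dd2-infected red cells (2.5% hematocrit) grew 72 h with compound, 29 uM top final concentration.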
* marks the source's active call; other numbers are inactive results; i = inactive; [ ] = remark or other dose. The full list was thinned out, with hits kept by preference. Potency is read from the fitted curve at half-maximal effect.

SMILES | Pf Dd2 inh
COc1ccc(-c2nc(C(C)C)nc3c2CCN(C(C)=O)CC3)cc1 | i
CC(C)CN1C(=O)c2cccn2CC1C(=O)NCCCOC(C)C (configuration not stated) | -4%
CCC(NC(=O)c1ccc2nc(-c3ccc(F)cc3)cn2c1)c1ncc(C)[nH]1 (configuration not stated) | 7.9µM*
CC(NC(=O)c1ccc2nc(CCc3ccccc3)oc2c1)c1ccccc1 (configuration not stated) | -22%
O=C([C@@H]1C[C@H](Oc2ccccc2)CN1C(=O)CN1CCOCC1)N1CCOCC1 | 6%
CCc1nc(-c2c3n(c(=O)n(Cc4cc(F)cc(F)c4)c2=O)CCCCC3)no1 | -1%
O=C(c1cc2ccccc2o1)N1CCC2(COc3ncccc3S(=O)(=O)N2)C1 (configuration not stated) | 21%
N#Cc1cccc(C(=O)N2CCCCCCNC(=O)[C@@H]3CCCC[C@@H]32)c1 | 23%
Cc1ccc(OCc2nc(C3CN(C(=O)C4CCCO4)C3)no2)cc1 (configuration not stated) | 8%
CS(=O)(=O)N1CCC(C2CCN(Cc3ccsc3)C2)CC1 (configuration not stated) | i
Cc1ccc(NC(=O)N2CCC3(CC2)SCC(=O)N3Cc2ccccc2)cc1 | i
COc1cccc(C(=O)N2CCC3(CC2)N=C(c2ccc(C)cc2)NO3)c1 | i
Fc1ccc2nc(CO[C@H]3CN(CC4CC4)C[C@H]3F)[nH]c2c1 | 11µM*
O=C1CCN(C(=O)C2CCN(C(=O)CCC3CCCC3)CC2)CCCCCCN1 | -9%
CN(Cc1cc(-c2ccccc2)on1)C(=O)c1cn(Cc2ccc(F)cc2)nn1 | 3%
O=C(NC1CCN(c2cc(-c3ccccc3)[nH]n2)CC1)c1cc2ccccc2[nH]1 | i
COc1cccc(C(=O)Nc2cc(-c3ccccc3)no2)c1 | -1%
O=C(CCC[C@@H]1[C@H]2CCCN3CCC[C@@H](CN1C(=O)C1CCOCC1)[C@@H]23)NCc1ccccc1 | 4%
Cc1ccc(CN2CCSc3ccc(C(=O)N4CCN(c5cc(C)ccc5C)CC4)cc32)cc1 | 11µM*
COc1cccc(NC(=O)[C@@H]2C[C@@H](c3ccc(F)cc3)N([S+](=O)([O-])c3cccnc3)C2)c1 | i
COc1cccc(C(O)CNC(=O)C2CCN(C(=O)C3CCC3)CC2)c1 (configuration not stated) | -2%
Cc1ccc(C(=O)N2CCN(c3cc(-c4cccs4)[nH]n3)CC2)s1 | i
O=C(CSc1nc2c(oc3ccccc32)c(=O)n1Cc1ccco1)Nc1ccccc1 | i
CC(C)Cn1c(CN2CCSCC2)cnc1S(=O)(=O)Cc1ccccc1 | -22%
COc1cc(OC)c(NC(=O)c2cnn(-c3cccc(Cl)c3C)c2C2CCN(C(=O)OC(C)(C)C)CC2)cc1Cl | 3.5µM*
SMILES | Pf Dd2 inh
COCc1cc(C)nc2sc3c(c12)NC(c1ccccc1C(=O)O)N(c1ccc(OC)cc1)C3=O (configuration not stated) | i
CC1=C[C@@H](CNC(=O)Cc2ccccc2)[C@H](C(C)C)C[C@H]1Cc1nc2ccncc2[nH]1 | -10%[44.1 µM]
O=C1Nc2ccccc2CC12CCN(Cc1ccccc1)CC2 | 3.5µM*
COCC1CN(C(C)=O)CC12CCN(C(=O)c1cccc(C)c1)CC2 (configuration not stated) | 68%
Cc1ccc(CNC(=O)c2ccc3c(c2)N(Cc2ccccc2)C(=O)c2ccccc2S3(=O)=O)cc1 | -44%
COc1ccc(-c2ccccc2NC(=O)C2CCCN(CC=C(C)C)C2)cc1 (configuration not stated) | 7.9µM*
Cc1cc(C(=O)N2CCC3(CCC(=O)N(CCCn4ccnc4)C3)CC2)c(C)o1 | 6%
Cc1ccc(-n2ncc(C(=O)N3CCN(c4cccc(C)c4)C(C)C3)c2C2CCN(C(=O)OC(C)(C)C)CC2)cc1 (configuration not stated) | 4.5µM*
COc1ccc(N2CCN(CC(O)COc3ccc(C(C)(C)C)cc3)CC2)cc1 (configuration not stated) | -6%
Cc1c(Cl)cccc1-n1ncc(C(=O)Nc2ccc(F)cc2F)c1C1CCN(C(=O)OC(C)(C)C)CC1 | -3%
O=C(O)C[C@@H]1CCN(C(=O)C2CCCCC2)C[C@@H]1CCN1CCN(c2ccccn2)CC1 | -3%
CCN1CCCN(C(=O)CCC2CCCC2)CC12CCOCC2 | i
COc1ccc(S(=O)(=O)c2c(O)c(C)cc(NC(=O)c3ccccc3)c2C(C)C)cc1 | i
Cc1cccc(NC(=O)C(=O)NCC(c2ccc3c(c2)OCO3)N2CCN(C)CC2)c1C (configuration not stated) | -23%
Cc1ccccc1-n1nc(C)c(CCC(=O)NCC2CC2)c1Oc1ccccc1 | i
CN1C(=O)C2(SCC(=O)N2c2cccc(C(F)(F)F)c2)c2ccccc21 (configuration not stated) | -4%
Cc1ccccc1C(=O)N1C[C@@H](COCC2CC2)[C@H](c2ccncc2)C1 | -23%
COc1ccc(-c2noc(N3CCC(C(=O)Nc4ccc(OC)c(OC)c4)CC3)n2)cc1 | 21%
COCCN1C(=O)[C@H]2CN(Cc3ccc(OC)c(OC)c3Cl)C[C@H]2C1=O | -23%
COc1cc(C)c2c(c1C)C[C@H](C(C)C(=O)N1CCSCC1)CC2 (some centres not stated) | -25%[44.1 µM]
Cc1cccc(-c2noc([C@@H]3Cc4nc[nH]c4CN3C(=O)c3ccc(F)cc3)n2)c1 | i
CC1=C[C@@H](CN2CCN(CCO)CC2)[C@H](C(C)C)C[C@H]1Cc1nnc(-c2ccc([N+](=O)[O-])cc2)o1 | 2.5µM*
CN1CCN(C(CNC(=O)C(=O)Nc2cccc(Cl)c2)c2ccc3c(c2)OCO3)CC1 (configuration not stated) | 7.1µM*
CCCCN(C)CCCNC(=O)Cn1ncc2c3ccccc3n(Cc3cccc(Cl)c3)c2c1=O | 5.6µM*
O=C(NCCOc1ccccc1)c1nc2c(o1)CCN(Cc1cccc(F)c1)CC2 | i
SMILES | Pf Dd2 inh
CCOc1ccc(CNCCCSc2nnnn2C)cc1OC | -13%[0.594 µM]
CC(=O)N1CC2(Cc3ccccc31)CN(C(=O)N(C)C)C2 | 10%[44.1 µM]
O=C(NCCc1ccccc1)N(C1CCOCC1)C1CCN(Cc2ccccc2)CC1 | 5.6µM*
CC(C)NC(=O)C(C)[C@@H]1CC[C@@]2(C)CC[C@H](NC(=O)CC(C)(C)C)[C@@H](C)[C@@H]2[C@H]1O (some centres not stated) | 6.3µM*
Cc1ccc(-n2nc(C)c([C@@H]3C=C[C@@H](N)C3)c2C)cc1Cl | i
CCOc1ccccc1NC(=O)c1c(NC(=O)c2ccccc2)sc2c1CCCC2 | i
